TDP1 cell CPT: growth inhibition of DT40 Tdp1-/-;hTDP1 cells with camptothecin (screen for TDP1 inhibitors) | AID 686979 | chicken DT40 Tdp1-/-;hTDP1 cells + 20 nM CPT, ATP luminescence, 48 h | Potency, µM (highest dose often 46.2 µM), actives largely listed as inhibitors | 420,000 tested, 12% active; note: nearly all actives have a fitted effect of over 55% in size
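Chicken DT40 Tdp1-/- cells complemented with human TDP1, 400 cells/well, exposed to compounds plus 20 nM camptothecin for at least 48 h at 37 C; viability read as ATP content by CellTiter-Glo luminescence.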
HT1080-NT tox: kills 2HG-producing HT-1080-NT fibrosarcoma cells; Potency, µM (series often up to 46.1 µM), hits mostly cytotoxic; HT-1080-NT fibrosarcoma viability, CellTiter-Glo ATP luminescence, 48 h; 360,000 tested, 1.6% active;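 note: NT is the 2HG producing partner of a matched IDH1 knockdown line; nearly all actives have a fitted effect of over 55% in size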
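Read-out is CellTiter-Glo luminescence after 10 minutes at room temperature, following 48 hours' compound treatment of HT-1080-NT cells (750 cells/well, RPMI, 5% FBS, 37 degrees C).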
HT1080 IDH1KD tx: kills HT-1080 cells with IDH1 knockdown | HT-1080 IDH1 knockdown viability, ATP luminescence, 48 h | 360,000 tested, 2% active | Potency, µM (doses to about 46.1 µM), usual class: cytotoxic
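In this qHTS, HT-1080 cells depleted of IDH1 are exposed for 48 h at 37 °C to compound titrations. Toxicity is scored from CellTiter-Glo luminescence, with DMSO as full viability and medium alone as none.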
TDP1 cell noCPT: qHTS for Inhibitors of human tyrosyl-DNA phosphodiesterase 1 (TDP1): qHTS in cells in absence of CPT; 420,000 tested, 15% active; DT40 Tdp1-/- hTDP1 cells, no CPT, ATP luminescence, 48 h; Potency, µM (series often up to 46.2 µM), usual class: inhibitors; AID 686978, 2013; note: nearly all actives have a fitted effect of over 55% in size
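Camptothecin absent (DMSO only). Human TDP1-complemented DT40 knockout cells, 400 cells/well, 37 °C for minimum 48 hr; ATP measured via CellTiter-Glo, 30 min dark incubation, luminescence.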
IL-1B inflam inh: blocks inflammasome-driven IL-1 beta release. activity change, % at 57.5 µM. 360,000 tested, 4.7% active. THP-1 LPS/ATP IL-1B secretion, AlphaLISA, 16 h; stronger effect = lower value; in the data active = activity change below about -50%; inconclusive = mostly about -30% to -49%
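THP-1 cells pretreated 1 hr with compounds (up to 57.5 uM final), then stimulated with LPS (250 ng/mL final) plus ATP (1.25 mM final); secreted IL-1B measured by AlphaLISA after 16 hr, decreased signal indicating inhibition.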
Numbers stand for hits; i = inactive; ? = inconclusive; nt = not tested or not shown; [ ] = dose if it differs, or a comment. Most compounds without a hit are left out; they make up all but 19% or so of the library. Unless noted, calls come from the whole dose curve; as a rule, active = well fitted curve in the direction sought with a large enough effect; inconclusive = small, poorly fitted or top-dose-only effect, or another doubt; inactive = no such curve, though single readings can be large; an effect the other way counts as inactive or inconclusive.

SMILES	TDP1 cell CPT	HT1080-NT tox	HT1080 IDH1KD tx	TDP1 cell noCPT	IL-1B inflam inh
CCc1cccc(C)c1NC(=O)CN(C)Cc1ccc(Br)cc1	21µM	i	i	?	-57
OC(C[n+]1cccc(Br)c1)c1ccccc1 (stereo not given)	i	nt	nt	i	nt
CC(C)(C)OC(=O)N1CCC(c2c(C(=O)N3CCN(c4ccccn4)CC3)cnn2-c2ccccc2Cl)CC1	?	nt	nt	18µM	nt
O=C(NCc1ccc2c(c1)OCO2)NC12CC3CC(CC(C3)C1)C2	21µM	i	i	18µM	i
CCCn1c(SCC(=O)N2c3ccccc3CC2C)nnc1-c1ccco1 (stereo not given)	21µM	i	i	?	i
CN(C)/C=C1\C(=O)ON=C1c1ccccc1	i	i	i	i	i
N#Cc1ccc(CN2CCN(C(=O)CN3C(=O)NC4(CCCC4)C3=O)CC2)cc1	?	i	?	?	i
O=C(COC(=O)CCSc1ccc(F)cc1)NCc1ccc(F)cc1	?	i	i	i	i
Cn1c(=O)c2c(nc(CN3CCN(C(=O)c4ccco4)CC3)n2CCCc2ccccc2)n(C)c1=O	?	i	i	21µM	i
CC1(C)Cc2c(c(N3CCOCC3)nc3sc(-c4ccc(C(=O)O)o4)c(N)c23)CO1	i	i	i	?	?
CCn1c(=O)c(C(=O)NNC(=O)c2ccc(Cl)cc2Cl)c(O)c2ccccc21	?	i	i	?	i
O=C(/C=C/c1ccccc1[N+](=O)[O-])NCCCN1CCCC1=O	i	i	i	i	i
O=C(NCCc1ccc(F)cc1)c1coc(=O)c(Br)c1	0.13µM	?	?	0.92µM	-91
CC(=O)Nc1ccc(S(=O)(=O)N2CCN(c3nc(NC4CCCC4)c4ccccc4n3)CC2)cc1	?	18µM	?	?	i
Cc1ccc(C)c(OCCn2cc(/C=C(\C#N)C(=O)NCC3CCCO3)c3ccccc32)c1 (stereo not given)	?	i	i	?	?
O=C(NC1CCCC1)c1cnn2c(C(F)(F)F)cc(-c3ccc4c(c3)OCO4)nc12	7.3µM	i	i	16µM	i
NC(=O)c1c(NC(=O)COC(=O)c2ccc(O)c(Cl)c2)sc2c1CCCC2	26µM	i	i	?	i
O=C(NNc1cccc(Cl)n1)c1ccc(Cl)cc1Cl	i	i	i	i	i
O=C(Nc1cccc(C(F)(F)F)c1)c1ccc2snnc2c1	i	nt	nt	i	nt
CC1Cc2cc(/C=C3/SC(=S)NC3=O)ccc2O1 (stereo not given)	i	i	i	18µM	i
COc1ccccc1CNC(=O)CSc1ccc(-c2sc(-c3ccccc3)nc2C)nn1	?	nt	nt	18µM	nt
CC12CCC(=O)N1C(C(=O)NCc1ccccc1F)CS2 (stereo not given)	i	i	i	i	i
CCC(=O)C1=C(c2ccc(F)cc2)N(C(=O)CC)n2c(nnc2-c2ccc(OC)cc2)S1	4.1µM	nt	nt	2.9µM	nt
COc1cc(-c2nnc(SCC(=O)N(Cc3ccccc3)C(C)(C)C)o2)cc(OC)c1OC	13µM	i	i	15µM	-56
CCCOC(=O)/C(=C\C=C\c1ccco1)NC(=O)c1ccccc1	13µM	i	i	21µM	i
SMILES	TDP1 cell CPT	HT1080-NT tox	HT1080 IDH1KD tx	TDP1 cell noCPT	IL-1B inflam inh
CCN(CC)C(=O)[C@H]1CC(CC(=O)NC/C=C(\C)CCC=C(C)C)C(=O)N2CCc3c([nH]c4ccccc34)[C@]12C (stereo not given in full)	23µM	i	i	?	?
COc1ccc(C)c2sc(N(CCCN(C)C)C(=O)c3ccc(S(=O)(=O)N4CCc5ccccc5C4)cc3)nc12	2.9µM	?	?	2.3µM	-96
CCSC1=C(C#N)C(c2ccccc2OC)CC(=O)N1 (stereo not given)	?	i	i	i	i
CCOC(=O)c1cnc(Nc2nc3ccccc3o2)nc1CN1CCN(C)CC1	18µM	?	15µM	13µM	i
CC[C@]12c3[nH]c4ccccc4c3CCN1C(=O)C(CC(=O)NCc1ccco1)C[C@@H]2C(=O)N1CCN(C(=O)C2CC2)CC1 (stereo not given in full)	i	i	i	i	i
O=C(CCC(=O)c1ccc(F)cc1)Nc1cccc(S(=O)(=O)Nc2cccc(Cl)c2)c1	15µM	i	i	23µM	i
N[C@H](C(=O)O)C1[C@H](C(=O)O)[C@H]1C(=O)O (stereo not given in full)	i	nt	nt	i	nt
COc1cc(OC)c2c(-c3cccc(/C=C/c4ccc(F)cc4)c3)cc(=O)oc2c1	21µM	i	i	18µM	i
CCC(=O)N1CCC2(CC1)Oc1ccc(Cl)cc1C(=O)C21CC(c2ccc(Cl)cc2)=NO1 (stereo not given)	?	i	i	13µM	?
Fc1ccc(CNc2ccn3nc(-c4ccccc4)cc3n2)cc1	?	?	?	?	i
Cc1ccccc1SCC(=O)NCC(c1ccc(F)cc1)N1CCOCC1 (stereo not given)	?	i	i	?	i
CCc1cc(-c2n[nH]c(C)c2-c2nc(C)cs2)c(O)cc1OC	i	?	i	i	-78
O=C(CSc1nc(C2CC2)nc2ccccc12)Nc1ccccc1Cl	i	i	i	i	i
S=C1NC[C@H](CC2CCCCC2)N1CC1CCCCC1	20.6µM	?	?	23.1µM	i
CCN1C(=O)/C(=C\c2nc3ccccc3c(=O)n2-c2ccccc2)c2ccccc21	13µM	i	?	8.2µM	?
COc1ccc(S(=O)(=O)N(CC(=O)N2CCN(C)CC2)c2ccc(C)cc2)cc1OC	i	i	i	i	i
CCN(CC(=O)Nc1ccccc1C(F)(F)F)C(=O)CCOc1ccc(C)cc1	i	i	i	?	i
CC(=O)N(c1ccc2oc(=O)sc2c1)S(=O)(=O)c1cccs1	i	i	i	?	i
CCn1nnnc1SCC(=O)N1CCCc2ccccc21	i	i	i	?	i
COc1ccc(N(C(=O)Cn2nnc(-c3ccc(Cl)cc3)n2)C(C(=O)NCC2CCCO2)c2ccc(C)cc2)cc1 (stereo not given)	i	i	i	i	i
Cc1onc(-c2ccccc2)c1C(=O)NC(=S)NNC(=O)c1cccnc1	i	i	i	?	i
Cc1ccc(Cn2c(CCNC(=O)c3cccc(C)c3)nc3ccccc32)cc1	18.4µM	nt	nt	?	nt
C=CCn1cc(CN2CCC(C(=O)Nc3cccc(-c4cccc(F)c4)c3)CC2)c(C)n1	23µM	i	i	16µM	i
Cc1c(C)c2ccc(O[C@@H]3O[C@H](CO)[C@@H](O)[C@H](O)[C@H]3O)c(C)c2oc1=O	i	i	i	i	i
C=CCn1c(SCCOc2ccccc2)nnc1C(C)NC(=O)c1ccccc1 (stereo not given)	?	i	i	i	i
CCC(=O)OCc1cnc(C)c2oc(=O)c(C(=O)Nc3ccc(CC)cc3)cc12	i	nt	nt	?	nt
CCOC(=O)c1[nH]c(C)c(CCC(=O)Nc2c(C)cc(C)cc2C)c1C	?	nt	nt	21µM	nt
Cc1ccc(NCc2cccn2-c2nnc(N3CCC(C(=O)NCc4ccc(F)cc4)CC3)s2)cc1	?	nt	nt	18µM	nt
COc1ccccc1-c1n[nH]nc1C1=CC(=O)C[C@H](c2ccc(F)cc2)C1	?	i	i	?	nt
